In article PMC5540273 (PLoS ONE, 2017):

Assays:
Conditions in all cases: concentration: 1 μM, replicates: in singlicate; n = 1
SGK2 = tested on: SGK2
SGK3 = tested on: SGK3
SGK = tested on: SGK
SIK2 = tested on: SIK2
SIK = tested on: SIK
SLK = tested on: SLK
SNARK = tested on: T1, SNARK
T1 construct: gene NUAK2

SNRK = tested on: SNRK
SRC = tested on: SRC
SRMS = tested on: SRMS
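Note: KINOMEscan kinase panel screen.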

SMILES	%Inh (SGK2)	%Inh (SGK3)	%Inh (SGK)	%Inh (SIK2)	%Inh (SIK)	%Inh (SLK)	%Inh (SNARK)	%Inh (SNRK)	%Inh (SRC)	%Inh (SRMS)
Cc1ccccc1COc1cc(-n2cnc3cc(Cl)ccc32)sc1C(N)=O [GW813349]	6%	1%	0%	0%	4%	73%	4%	3%	0%	0%
Cl.c1ccc(Cn2cnc3cc(Nc4ncnc5ccccc45)ccc32)cc1 [GW272142]	0%	0%	0%	0%	0%	20%	0%	0%	0%	0%
O=C1NC(=O)C(c2ccccc2)=C1Nc1cccc(O)c1 [SB-390534]	9%	20%	11%	0%	0%	51%	16%	0%	0%	17%
COc1cc(Nc2nccc(N3CCC(NC(=O)C4COc5ccccc5O4)C3)n2)cc(OC)c1OC (centres unmarked) [GSK1379761]	0%	0%	17%	0%	0%	17%	23%	0%	53%	11%
Nc1nc(-c2ccccc2F)c(-c2ccnc3ccccc23)s1 [GW560459]	1%	5%	15%	0%	0%	4%	8%	0%	0%	0%
Cc1nc(N(C)[C@H]2CN(C(=O)CC#N)CC[C@H]2C)c2cc[nH]c2n1	7%	0%	25%	0%	6%	1%	1%	0%	11%	2%
O=C(Nc1n[nH]c2cc(-c3ccccc3F)ccc12)C1CC1 [SB-733371]	11%	12%	5%	5%	0%	1%	1%	0%	0%	14%
Cc1ccc(-c2ccc3c(ccc4sc5c(c43)NC[C@@H](C)N=C5N(C)C)n2)cn1	0%	0%	0%	0%	3%	0%	0%	0%	0%	0%
OCCCNc1nccc(-c2c(-c3cccc(C(F)(F)F)c3)nn3cc(C(F)(F)F)ccc23)n1 [GW630813]	0%	6%	0%	0%	0%	4%	0%	0%	0%	0%
COC(=O)c1c(-c2ccccc2)c2cc(Br)ccc2c(=O)n1Cc1ccc(S(C)(=O)=O)cc1	21%	23%	14%	0%	22%	0%	20%	11%	8%	0%
COc1cc(Nc2nccc(N3CCC(NC(=O)C(C)c4ccc(Cl)cc4)C3)n2)cc(OC)c1OC (centres unmarked) [GSK1379757]	0%	0%	0%	0%	1%	1%	19%	0%	13%	0%
COc1cccc(-n2cnc3c(N)ncnc32)c1 [SKF-97416]	8%	0%	44%	0%	0%	2%	5%	20%	13%	22%
COc1cc2ncn(-c3cc(OCc4ccncc4)c(C(N)=O)s3)c2cc1OC [GSK336313]	0%	3%	0%	0%	0%	43%	4%	0%	0%	0%
CCCNC(=O)Nc1ccc(Oc2ncnc3ccn(C)c23)cc1	13%	0%	1%	0%	23%	0%	0%	0%	0%	0%
Nc1ncnc2c1ncn2-c1cccc2ccccc12 [SKF-97184]	21%	4%	35%	0%	0%	0%	0%	2%	8%	17%
COc1ccc(-c2cc3c(C)nc(N)nc3n([C@H]3CC[C@H](OCCO)CC3)c2=O)cn1	0%	17%	0%	5%	18%	0%	0%	0%	8%	1%
Cc1c(Cn2c(C)nn3c(=O)cc(N4CCO[C@H](C)C4)nc23)cccc1C(F)(F)F [GSK2373690]	13%	0%	26%	0%	1%	18%	0%	0%	1%	0%
O=C(Nc1n[nH]c2nc(-c3ccccc3)c(Br)cc12)C1CC1 [SB-708998]	0%	0%	5%	0%	5%	20%	4%	18%	4%	0%

SMILES	%Inh (SGK2)	%Inh (SGK3)	%Inh (SGK)	%Inh (SIK2)	%Inh (SIK)	%Inh (SLK)	%Inh (SNARK)	%Inh (SNRK)	%Inh (SRC)	%Inh (SRMS)
O=C(NCCNc1ccnc(Nc2ccc(F)cc2)n1)Nc1ccc2c(c1)OCO2 [GSK1379882]	13%	7%	12%	0%	0%	0%	1%	0%	0%	0%
COc1ccc(-c2coc3ccc(-c4nnc(SCc5cccc(C#N)c5)o4)cc23)cc1	0%	21%	0%	0%	17%	18%	30%	18%	3%	0%
C[C@@H]1CC[C@H](C(=O)NC2CCCCC2)CN1c1cc(-c2ccc3c(N)n[nH]c3c2)nc(N)n1 [GSK2291363]	0%	13%	0%	3%	29%	20%	31%	0%	3%	11%
Cc1cc(Nc2nc(-c3cccc(C)n3)nc3ccccc23)ccn1 [GW872411]	0%	0%	0%	23%	0%	0%	0%	0%	0%	13%
Cc1cccc(-c2cc(-c3c[nH]nc3-c3ccccn3)ccn2)c1 [GW679395]	6%	0%	0%	0%	0%	0%	0%	0%	53%	0%
COc1cc2ncn(-c3cc(OCc4ccncc4Br)c(C(N)=O)s3)c2cc1OC [GW854278]	3%	16%	4%	6%	26%	95.9%	0%	0%	0%	0%
COc1ccc(-c2cc3c(C)nc(N)nc3n([C@H]3CC[C@H](O)CC3)c2=O)cn1	0%	0%	0%	0%	0%	0%	0%	0%	0%	0%
CCC(=O)c1c(-c2ccccc2)c2cc(Cl)ccc2c(=O)n1Cc1cc(C(=O)NC2CC2)n(C)n1	5%	10%	2%	55%	1%	0%	0%	0%	0%	0%
CCC(=O)c1c(-c2ccccc2)c2cc(Cl)ccc2c(=O)n1Cc1ccc(C(=O)O)cc1	6%	0%	1%	7%	0%	0%	0%	0%	0%	0%
CN1C(=O)C(Nc2ccccc2)=C(c2ccccc2)C1=O [SB-300079]	0%	11%	7%	7%	3%	0%	12%	0%	0%	21%
COc1cc2ncn(-c3cc(OCc4ccc(S(C)(=O)=O)cc4)c(C(N)=O)s3)c2cc1OC [GW869979]	24%	5%	40%	0%	0%	29%	15%	2%	11%	14%
O=C(NCc1cccs1)c1cc(C(=O)c2c(Cl)cccc2Cl)c[nH]1 [GW823670]	0%	0%	0%	4%	4%	9%	0%	0%	0%	15%
Nc1ncnc2c1ncn2-c1ccc(Cl)cc1 [AH2635]	0%	0%	0%	0%	3%	20%	0%	0%	0%	0%
O=C(Nc1n[nH]c2nc(-c3ccccc3)c(Cl)cc12)C1CC1 [SB-734909]	5%	12%	9%	27%	0%	15%	0%	33%	0%	0%
Cc1nn2c(=O)cc(N3CCOCC3)nc2n1Cc1cccc(Cl)c1Cl [GSK2342769]	0%	0%	0%	0%	0%	4%	0%	0%	4%	0%
CN1C(=O)C(Nc2cc(Cl)c(O)c(Cl)c2)=C(c2ccc(Cl)cc2)C1=O [SB-404321]	0%	0%	0%	0%	0%	0%	0%	0%	0%	0%
FC(F)(F)c1ccc(-c2ncn(CCCN3CCOCC3)c2-c2ccncc2)cc1 [SB-217780]	25%	0%	5%	0%	0%	0%	0%	18%	0%	0%
